Experimental data reported in PubChem BioAssay AID1159580 (chemical genetic matrix, 2015).
Out of some 5,500 compounds screened, about 2,000 (36%) were called active. Inconclusive results (about 18%) are left out. Cut-off read from the data, not from the text of the source: active = normalized growth mostly below about 0.91 (no sharp cut-off); inconclusive = no clear call, values can overlap the other calls; inactive = mostly above about 0.92. The list shows a part of the results.

Test: chemical genetic growth profiling, strain panel (AID 1159580);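 note: tested at 20 µM; growth read once vehicle control cultures reached saturation at 30 °C; 1 = growth at the plate median or of vehicle wells; lower values mean less growth of the strain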
Details: growth OD
[1] = S. cerevisiae deletion strains, locus YAL013W, strain DEP1, hits give low values
[2] = S. cerevisiae deletion strains, locus YBR229C, strain ROT2, hits give low values
[3] = S. cerevisiae deletion strains, locus YDL101C, strain DUN1, hits give low values
[4] = S. cerevisiae deletion strains, locus YGR078C, strain PAC10, hits give low values
[5] = S. cerevisiae deletion strains, locus YJR043C, strain POL32, hits give low values
[6] = S. cerevisiae deletion strains, locus YKL190W, strain CNB1, hits give low values
[7] = S. cerevisiae deletion strains, locus YLR039C, strain RIC1, hits give low values
[8] = S. cerevisiae deletion strains, locus YLR262C, strain YPT6, hits give low values
[9] = S. cerevisiae deletion strains, locus YMR263W, strain SAP30, hits give low values
[10] = S. cerevisiae deletion strains, locus YMR307W, strain GAS1, hits give low values
[11] = S. cerevisiae deletion strains, locus YNL128W, strain TEP1, hits give low values
[12] = S. cerevisiae deletion strains, locus YOL006C, strain TOP1, hits give low values
[13] = S. cerevisiae deletion strains, locus YPL055C, strain LGE1, hits give low values
[14] = S. cerevisiae deletion strains, locus YPL241C, strain CIN2, hits give low values
[15] = S. cerevisiae strains, strain wild type, hits give low values
[16] = S. cerevisiae deletion strains, locus YDR150W, strain NUM1, hits give low values
[17] = S. cerevisiae deletion strains, locus YEL061C, strain CIN8, hits give low values
[18] = S. cerevisiae deletion strains, locus YHR030C, strain SLT2, hits give low values
[19] = S. cerevisiae deletion strains, locus YHR087W, strain rtc3, hits give low values
[20] = S. cerevisiae deletion strains, locus YJR075W, strain HOC1, hits give low values
[21] = S. cerevisiae deletion strains, locus YLR058C, strain SHM2 (second series), hits give low values
[22] = S. cerevisiae deletion strains, locus YLR085C, strain ARP6, hits give low values
[23] = S. cerevisiae deletion strains, locus YML094W, strain GIM5, hits give low values
[24] = S. cerevisiae deletion strains, locus YMR219W, strain ESC1, hits give low values
[25] = S. cerevisiae deletion strains, locus YNL153C, strain GIM3, hits give low values
[26] = S. cerevisiae deletion strains, locus YNL298W, strain CLA4 (second series), hits give low values
[27] = S. cerevisiae deletion strains, locus YNL322C, strain KRE1, hits give low values
[28] = S. cerevisiae deletion strains, locus YNR030W, strain Alg12, hits give low values
[29] = S. cerevisiae deletion strains, locus YPR135W, strain CTF4, hits give low values

Measured: normalized growth

COc1cc(/C=C/C=O)cc(OC)c1OC
inactive: [1] 1.03 | S. cerevisiae deletion strains, locus YBR021W, strain FUR4, hits give low values 1.01 | [2] 1.01 | S. cerevisiae deletion strains, locus YCL029C, strain bik1, hits give low values 1.03 | S. cerevisiae deletion strains, locus YDL035C, strain GPR1, hits give low values 1.04 | S. cerevisiae deletion strains, locus YDL074C, strain BRE1, hits give low values 1.07 | [3] 1.02 | S. cerevisiae deletion strains, locus YDL185W, strain tfp1, hits give low values 1 | S. cerevisiae deletion strains, locus YDL192W, strain arf1, hits give low values 1.02 | S. cerevisiae deletion strains, locus YDR101C, strain arx1, hits give low values 1.02 | S. cerevisiae deletion strains, locus YDR162C, strain NBP2, hits give low values 1.07 | S. cerevisiae deletion strains, locus YDR318W, strain mcm21, hits give low values 1.03 | S. cerevisiae deletion strains, locus YDR388W, hits give low values 1.01 | S. cerevisiae deletion strains, locus YDR502C, strain sam2, hits give low values 1.02 | S. cerevisiae deletion strains, locus YER110C, hits give low values 1 | S. cerevisiae deletion strains, locus YER155C, strain BEM2, hits give low values 1.02 | S. cerevisiae deletion strains, locus YER167W, strain BCK2, hits give low values 1.02 | S. cerevisiae deletion strains, locus YGL078C, strain dbp3, hits give low values 1.01 | S. cerevisiae deletion strains, locus YGL086W, strain mad1, hits give low values 1.02 | S. cerevisiae deletion strains, locus YGL248W, strain PDE1, hits give low values 1.04 | [4] 1.04 | S. cerevisiae deletion strains, locus YGR135W, strain pre9, hits give low values 0.998 | S. cerevisiae deletion strains, locus YGR252W, strain gcn5, hits give low values 1.03 | S. cerevisiae deletion strains, locus YHR079C, strain IRE1 (second series), hits give low values 1 | S. cerevisiae deletion strains, locus YHR094C, strain hxt1, hits give low values 0.995 | S. cerevisiae deletion strains, locus YHR129C, strain ARP1, hits give low values 1.02 | S. cerevisiae deletion strains, locus YHR200W, strain rpn10, hits give low values 1.01 | S. cerevisiae deletion strains, locus YIL066C, strain RNR3, hits give low values 1.02 | S. cerevisiae deletion strains, locus YIL073C, strain SPO22, hits give low values 1.06 | S. cerevisiae deletion strains, locus YIL125W, strain kgd1, hits give low values 1 | S. cerevisiae deletion strains, locus YIR030C, strain dcg1, hits give low values 1.01 | S. cerevisiae deletion strains, locus YJL095W, strain BCK1, hits give low values 1.06 | S. cerevisiae deletion strains, locus YJL134W, strain LCB3, hits give low values 1.01 | S. cerevisiae deletion strains, locus YJL168C, strain set2, hits give low values 0.997 | S. cerevisiae deletion strains, locus YJL187C, strain SWE1 (second series), hits give low values 1.04 | [5] 1.06 | S. cerevisiae deletion strains, locus YKL009W, strain mrt4, hits give low values 1.01 | S. cerevisiae deletion strains, locus YKL068W, hits give low values 0.994 | S. cerevisiae deletion strains, locus YKL085W, strain MDH1 (second series), hits give low values 1.01 | S. cerevisiae deletion strains, locus YKL085W, strain MDH1, hits give low values 1.01 | [6] 1.01 | S. cerevisiae deletion strains, locus YKR001C, strain vps1, hits give low values 1.07 | [7] 1.14 | S. cerevisiae deletion strains, locus YLR058C, strain SHM2, hits give low values 1.03 | S. cerevisiae deletion strains, locus YLR102C, strain apc9, hits give low values 0.999 | [8] 1.13 | S. cerevisiae deletion strains, locus YLR268W, strain sec22, hits give low values 1.03 | S. cerevisiae deletion strains, locus YLR342W, strain FKS1 (second series), hits give low values 1.09 | S. cerevisiae deletion strains, locus YLR371W, strain rom2, hits give low values 0.991 | S. cerevisiae deletion strains, locus YLR418C, strain cdc73, hits give low values 1.02 | S. cerevisiae deletion strains, locus YML016C, strain PPZ1, hits give low values 1.02 | S. cerevisiae deletion strains, locus YML032C, strain rad52, hits give low values 1.03 | S. cerevisiae deletion strains, locus YML124C, strain tub3, hits give low values 0.996 | S. cerevisiae deletion strains, locus YMR078C, strain ctf18, hits give low values 0.994 | S. cerevisiae deletion strains, locus YMR223W, strain ubp8, hits give low values 1.01 | [9] 1.03 | [10] 1.06 | S. cerevisiae deletion strains, locus YNL067W, strain RPL9B, hits give low values 1.03 | [11] 1.03 | S. cerevisiae deletion strains, locus YNL233W, strain BNI4, hits give low values 1.04 | S. cerevisiae deletion strains, locus YNL250W, strain rad50, hits give low values 1 | S. cerevisiae deletion strains, locus YNL271C, strain bni1, hits give low values 1 | S. cerevisiae deletion strains, locus YNL298W, strain CLA4, hits give low values 0.995 | S. cerevisiae deletion strains, locus YNL307C, strain MCK1, hits give low values 1 | S. cerevisiae deletion strains, locus YNR052C, strain pop2, hits give low values 1 | [12] 1.22 | S. cerevisiae deletion strains, locus YOL012C, strain htz1 0.967 | S. cerevisiae deletion strains, locus YOL147C, strain pex11, hits give low values 1.01 | S. cerevisiae deletion strains, locus YOR061W, strain CKA2, hits give low values 1.04 | S. cerevisiae deletion strains, locus YOR069W, strain VPS5, hits give low values 1.01 | S. cerevisiae deletion strains, locus YOR136W, strain idh2, hits give low values 1.01 | S. cerevisiae deletion strains, locus YOR144C, strain elg1, hits give low values 0.998 | S. cerevisiae deletion strains, locus YOR184W, strain ser1, hits give low values 1.07 | S. cerevisiae deletion strains, locus YOR316C, strain cot1, hits give low values 0.988 | [13] 1.08 | [14] 1.01 | S. cerevisiae deletion strains, locus YPR119W, strain clb2, hits give low values 0.995 | S. cerevisiae deletion strains, locus YPR141C, strain kar3, hits give low values 1 | S. cerevisiae deletion strains, locus YPR163C, strain tif3, hits give low values 1.02 | S. cerevisiae deletion strains, locus YPR167C, strain met16, hits give low values 1.01 | S. cerevisiae deletion strains, strain wtn01, hits give low values 1.03 | [15] 1.05

COc1cc(/C=C2/N=C(c3ccccc3I)OC2=O)cc(OC)c1OC
inactive: [1] 1 | [2] 1.01 | S. cerevisiae deletion strains, locus YCL061C, strain MRC1, hits give low values 1.01 | [3] 1.03 | [16] 0.888 | [17] 0.984 | [4] 1 | S. cerevisiae deletion strains, locus YGR229C, strain SMI1, hits give low values 0.981 | [18] 0.956 | [19] 1.01 | [5] 1 | [20] 1.01 | [6] 0.995 | [7] 0.964 | [21] 0.996 | [22] 1.01 | [8] 0.947 | [23] 1.02 | [24] 1 | [9] 1 | [10] 0.961 | [25] 1.01 | [26] 1.01 | [27] 0.994 | [28] 0.982 | [12] 0.998 | [13] 1.12 | [14] 0.967 | [29] 0.903 | [15] 0.989

COc1cc(/C=C2/SC(=S)NC2=O)cc(OC)c1OC
active: [1] 0.915 | [2] 0.894 | [3] 0.865 | [4] 0.877 | [20] 0.822 | [7] 0.725 | [21] 0.919 | [8] 0.73 | [24] 0.926 | [9] 0.901 | [25] 0.92 | [27] 0.926
inactive: [16] 0.897 | [17] 0.977 | [18] 0.87 | [19] 0.911 | [5] 0.948 | [22] 0.845 | [23] 0.969 | [10] 0.887 | [11] 0.977 | [26] 0.912 | [28] 0.922 | [13] 0.881 | [14] 0.885 | [29] 0.809
